Results: the supplement of paper PMC11732987, “Enantioselective OTUD7B fragment discovery through chemoproteomics screening and high-throughput optimisation” (Communications Chemistry, 2025)

Key:
Assay in all cases: log2 ratio of Biotin-Ahx-Ub-VS probe labelling (fragment/DMSO); higher = less target engagement (more negative = stronger competition), active = hit call of the paper (q ≤ 0.05, log2 ratio ≤ -1)
Conditions in all cases: compound concentration: 200 uM; treatment time: 3 h
USP19 = target: T1, USP19 (UniProt O94966)
T1 sequence (whole entry): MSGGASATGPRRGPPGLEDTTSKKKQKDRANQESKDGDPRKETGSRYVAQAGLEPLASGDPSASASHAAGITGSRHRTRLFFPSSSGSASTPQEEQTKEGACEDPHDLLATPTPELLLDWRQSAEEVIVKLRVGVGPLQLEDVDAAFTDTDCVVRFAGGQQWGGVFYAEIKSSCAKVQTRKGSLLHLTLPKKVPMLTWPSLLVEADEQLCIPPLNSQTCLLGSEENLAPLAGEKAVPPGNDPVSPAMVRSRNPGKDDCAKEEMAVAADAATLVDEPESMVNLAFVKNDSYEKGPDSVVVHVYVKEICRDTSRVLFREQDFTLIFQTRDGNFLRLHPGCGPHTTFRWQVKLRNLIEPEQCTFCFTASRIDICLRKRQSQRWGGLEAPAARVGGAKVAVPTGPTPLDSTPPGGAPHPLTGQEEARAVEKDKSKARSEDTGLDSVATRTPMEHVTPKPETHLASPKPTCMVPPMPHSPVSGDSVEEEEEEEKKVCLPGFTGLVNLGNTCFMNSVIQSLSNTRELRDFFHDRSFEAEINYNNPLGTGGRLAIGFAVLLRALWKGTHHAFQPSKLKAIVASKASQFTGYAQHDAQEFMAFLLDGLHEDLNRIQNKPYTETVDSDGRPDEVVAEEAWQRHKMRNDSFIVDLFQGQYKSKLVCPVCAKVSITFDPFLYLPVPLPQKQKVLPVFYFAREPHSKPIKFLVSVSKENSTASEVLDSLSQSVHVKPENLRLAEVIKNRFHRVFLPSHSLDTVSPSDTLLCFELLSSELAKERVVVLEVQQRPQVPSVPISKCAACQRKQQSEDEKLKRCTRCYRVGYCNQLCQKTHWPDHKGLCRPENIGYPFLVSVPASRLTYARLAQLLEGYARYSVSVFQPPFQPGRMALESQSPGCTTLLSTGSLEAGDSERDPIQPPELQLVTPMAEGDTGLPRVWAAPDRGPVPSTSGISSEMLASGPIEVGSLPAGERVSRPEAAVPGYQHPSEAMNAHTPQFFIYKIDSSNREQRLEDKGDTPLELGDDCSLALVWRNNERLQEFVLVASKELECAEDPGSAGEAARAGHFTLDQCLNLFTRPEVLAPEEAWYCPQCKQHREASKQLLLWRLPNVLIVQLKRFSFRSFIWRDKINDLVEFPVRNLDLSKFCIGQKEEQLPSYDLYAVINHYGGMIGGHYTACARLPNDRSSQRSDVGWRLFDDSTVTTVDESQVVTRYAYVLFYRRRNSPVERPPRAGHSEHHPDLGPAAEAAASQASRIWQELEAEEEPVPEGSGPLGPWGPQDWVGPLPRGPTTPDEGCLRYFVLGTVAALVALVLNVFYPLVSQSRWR
Procedure, shortened: (§1)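 HEK293T lysate, 495 µg per sample in Tris/CHAPS/IGEPAL buffer with protease inhibitors, was treated in triplicate with fragment at 200 µM or vehicle for 3 h and then with Biotin-Ahx-Ub-VS at 0.5 µM final for 1 h. Labelled DUBs were NeutrAvidin-enriched, digested with LysC and trypsin, and run by diaPASEF LC-MS/MS. Spectronaut label-free quantities were global-median-normalised, and values are average log2 fragment/vehicle ratios by unpaired t-test on proteins with ≥2 unique peptides.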

USP24 = USP24 (UniProt Q9UPU5)
Procedure, shortened: as §1

USP25 = target: T2, USP25 (UniProt Q9UHP3)
T2 sequence (whole entry): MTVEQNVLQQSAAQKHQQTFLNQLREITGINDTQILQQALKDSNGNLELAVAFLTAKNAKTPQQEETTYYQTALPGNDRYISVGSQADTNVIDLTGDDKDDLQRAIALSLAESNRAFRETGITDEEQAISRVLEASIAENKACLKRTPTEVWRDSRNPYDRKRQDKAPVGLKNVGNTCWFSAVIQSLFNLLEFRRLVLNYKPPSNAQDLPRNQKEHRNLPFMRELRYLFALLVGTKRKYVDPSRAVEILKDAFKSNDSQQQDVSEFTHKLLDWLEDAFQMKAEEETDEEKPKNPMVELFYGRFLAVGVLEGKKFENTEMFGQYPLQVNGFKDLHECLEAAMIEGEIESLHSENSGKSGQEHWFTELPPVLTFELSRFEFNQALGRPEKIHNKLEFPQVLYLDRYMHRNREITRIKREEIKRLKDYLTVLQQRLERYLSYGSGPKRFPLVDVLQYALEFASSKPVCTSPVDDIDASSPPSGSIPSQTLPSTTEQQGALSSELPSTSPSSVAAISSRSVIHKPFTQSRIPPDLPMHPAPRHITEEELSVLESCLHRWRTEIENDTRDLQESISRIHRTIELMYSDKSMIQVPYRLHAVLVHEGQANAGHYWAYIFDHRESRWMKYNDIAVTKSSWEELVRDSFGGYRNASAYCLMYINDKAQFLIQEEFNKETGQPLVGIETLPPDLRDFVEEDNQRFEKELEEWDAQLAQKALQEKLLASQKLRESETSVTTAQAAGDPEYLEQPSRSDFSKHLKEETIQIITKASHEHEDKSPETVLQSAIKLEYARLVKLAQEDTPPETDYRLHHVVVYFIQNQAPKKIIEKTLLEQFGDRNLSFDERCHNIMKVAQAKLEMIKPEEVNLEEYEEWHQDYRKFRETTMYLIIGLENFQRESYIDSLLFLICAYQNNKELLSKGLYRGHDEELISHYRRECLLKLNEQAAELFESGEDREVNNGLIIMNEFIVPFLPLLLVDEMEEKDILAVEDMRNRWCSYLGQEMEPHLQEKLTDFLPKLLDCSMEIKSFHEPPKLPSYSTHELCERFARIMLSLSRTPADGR
Procedure, shortened: as §1

USP28 = target: T3, USP28 (UniProt Q96RU2)
T3 sequence (whole entry): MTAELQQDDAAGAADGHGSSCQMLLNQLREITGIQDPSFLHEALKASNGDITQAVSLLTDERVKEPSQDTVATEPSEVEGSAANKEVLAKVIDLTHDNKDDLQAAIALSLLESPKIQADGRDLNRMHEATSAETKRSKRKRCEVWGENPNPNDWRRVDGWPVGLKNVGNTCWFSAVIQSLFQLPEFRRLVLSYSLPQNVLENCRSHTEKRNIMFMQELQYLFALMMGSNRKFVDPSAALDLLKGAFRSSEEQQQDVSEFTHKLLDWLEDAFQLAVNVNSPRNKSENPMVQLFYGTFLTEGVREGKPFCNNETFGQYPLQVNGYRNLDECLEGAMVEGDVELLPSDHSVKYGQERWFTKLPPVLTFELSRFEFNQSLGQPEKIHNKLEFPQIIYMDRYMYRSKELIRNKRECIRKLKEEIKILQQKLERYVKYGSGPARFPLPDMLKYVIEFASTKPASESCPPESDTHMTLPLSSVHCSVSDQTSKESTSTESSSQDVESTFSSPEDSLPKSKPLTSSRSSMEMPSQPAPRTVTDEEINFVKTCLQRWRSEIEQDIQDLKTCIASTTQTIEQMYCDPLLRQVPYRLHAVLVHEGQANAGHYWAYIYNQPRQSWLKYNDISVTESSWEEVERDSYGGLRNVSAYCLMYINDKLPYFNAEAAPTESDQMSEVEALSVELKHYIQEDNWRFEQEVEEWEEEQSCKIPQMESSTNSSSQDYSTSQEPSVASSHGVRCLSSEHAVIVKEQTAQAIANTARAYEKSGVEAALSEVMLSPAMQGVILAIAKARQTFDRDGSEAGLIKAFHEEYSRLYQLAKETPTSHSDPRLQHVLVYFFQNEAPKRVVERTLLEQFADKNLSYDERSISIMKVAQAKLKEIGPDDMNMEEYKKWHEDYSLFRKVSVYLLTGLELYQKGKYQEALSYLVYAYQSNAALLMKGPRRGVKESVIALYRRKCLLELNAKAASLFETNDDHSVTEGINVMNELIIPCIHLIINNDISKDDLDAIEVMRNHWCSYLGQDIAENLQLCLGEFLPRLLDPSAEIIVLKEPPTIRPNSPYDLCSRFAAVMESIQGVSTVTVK
Procedure, shortened: as §1

Measured: log2 ratio of Biotin-Ahx-Ub-VS probe labelling

Chain of USP24 (Q9UPU5 whole entry): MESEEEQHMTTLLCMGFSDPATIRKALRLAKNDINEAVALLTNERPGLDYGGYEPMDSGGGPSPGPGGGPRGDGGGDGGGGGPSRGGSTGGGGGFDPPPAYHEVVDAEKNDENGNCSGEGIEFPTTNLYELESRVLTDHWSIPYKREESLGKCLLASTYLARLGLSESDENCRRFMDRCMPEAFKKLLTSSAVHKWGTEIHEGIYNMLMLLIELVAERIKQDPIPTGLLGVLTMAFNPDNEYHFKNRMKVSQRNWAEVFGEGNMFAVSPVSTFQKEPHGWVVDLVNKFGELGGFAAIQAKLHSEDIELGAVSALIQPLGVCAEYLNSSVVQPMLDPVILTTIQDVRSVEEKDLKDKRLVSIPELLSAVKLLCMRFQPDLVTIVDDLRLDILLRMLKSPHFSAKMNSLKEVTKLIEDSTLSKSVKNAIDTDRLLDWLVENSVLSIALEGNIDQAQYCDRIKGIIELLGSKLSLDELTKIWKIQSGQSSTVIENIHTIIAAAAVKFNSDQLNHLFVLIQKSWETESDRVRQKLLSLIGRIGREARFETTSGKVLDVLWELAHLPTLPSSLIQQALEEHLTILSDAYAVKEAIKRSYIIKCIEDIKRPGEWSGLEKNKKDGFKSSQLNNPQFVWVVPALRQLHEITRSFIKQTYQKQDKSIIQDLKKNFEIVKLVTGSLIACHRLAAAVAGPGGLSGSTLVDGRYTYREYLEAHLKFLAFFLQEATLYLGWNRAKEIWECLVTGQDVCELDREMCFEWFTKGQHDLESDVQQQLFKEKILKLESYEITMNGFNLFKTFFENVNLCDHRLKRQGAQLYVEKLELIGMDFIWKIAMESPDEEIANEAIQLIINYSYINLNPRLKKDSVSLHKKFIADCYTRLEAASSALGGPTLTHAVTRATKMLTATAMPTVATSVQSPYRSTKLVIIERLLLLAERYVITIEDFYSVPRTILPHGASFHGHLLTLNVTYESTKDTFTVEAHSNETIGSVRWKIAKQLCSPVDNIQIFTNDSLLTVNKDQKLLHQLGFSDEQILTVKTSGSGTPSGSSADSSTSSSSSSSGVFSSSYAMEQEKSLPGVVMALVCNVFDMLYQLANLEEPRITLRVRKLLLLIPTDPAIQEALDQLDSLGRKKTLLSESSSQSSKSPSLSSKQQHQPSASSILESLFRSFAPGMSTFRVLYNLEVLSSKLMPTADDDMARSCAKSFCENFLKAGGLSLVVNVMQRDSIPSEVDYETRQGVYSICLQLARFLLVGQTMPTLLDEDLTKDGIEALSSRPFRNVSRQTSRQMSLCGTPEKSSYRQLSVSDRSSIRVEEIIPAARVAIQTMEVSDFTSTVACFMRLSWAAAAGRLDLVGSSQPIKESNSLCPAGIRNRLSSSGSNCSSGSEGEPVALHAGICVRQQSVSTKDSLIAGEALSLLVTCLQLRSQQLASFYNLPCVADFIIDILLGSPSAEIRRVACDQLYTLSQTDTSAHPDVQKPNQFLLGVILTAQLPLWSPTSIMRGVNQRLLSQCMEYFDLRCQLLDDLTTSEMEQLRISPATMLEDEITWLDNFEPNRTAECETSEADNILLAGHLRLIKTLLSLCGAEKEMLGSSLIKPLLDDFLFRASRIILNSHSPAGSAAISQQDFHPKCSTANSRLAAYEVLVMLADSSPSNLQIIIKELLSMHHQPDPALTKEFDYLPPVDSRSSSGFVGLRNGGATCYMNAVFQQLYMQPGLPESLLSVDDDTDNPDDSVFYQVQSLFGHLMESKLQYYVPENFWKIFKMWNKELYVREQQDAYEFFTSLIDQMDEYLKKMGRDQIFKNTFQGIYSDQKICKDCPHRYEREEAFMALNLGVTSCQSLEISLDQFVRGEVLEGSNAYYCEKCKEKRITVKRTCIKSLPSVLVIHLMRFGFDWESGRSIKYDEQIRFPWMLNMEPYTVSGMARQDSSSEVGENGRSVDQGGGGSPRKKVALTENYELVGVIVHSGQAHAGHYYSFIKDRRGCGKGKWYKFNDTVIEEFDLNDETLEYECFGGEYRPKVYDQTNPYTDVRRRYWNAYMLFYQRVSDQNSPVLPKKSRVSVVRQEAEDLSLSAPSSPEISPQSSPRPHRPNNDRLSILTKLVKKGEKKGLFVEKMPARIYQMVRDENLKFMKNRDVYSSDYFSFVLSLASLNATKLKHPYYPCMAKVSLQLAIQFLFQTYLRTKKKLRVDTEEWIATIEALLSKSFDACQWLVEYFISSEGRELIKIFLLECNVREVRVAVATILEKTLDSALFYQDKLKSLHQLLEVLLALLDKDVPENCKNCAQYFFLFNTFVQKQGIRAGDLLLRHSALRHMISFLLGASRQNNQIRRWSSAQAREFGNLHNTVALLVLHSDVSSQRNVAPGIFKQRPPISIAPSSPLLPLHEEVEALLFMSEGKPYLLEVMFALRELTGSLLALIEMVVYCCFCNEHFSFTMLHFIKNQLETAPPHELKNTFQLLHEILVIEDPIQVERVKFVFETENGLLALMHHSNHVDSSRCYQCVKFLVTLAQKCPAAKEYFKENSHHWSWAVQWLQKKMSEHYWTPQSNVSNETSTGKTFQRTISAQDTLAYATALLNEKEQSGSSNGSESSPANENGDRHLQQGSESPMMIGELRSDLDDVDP

Cl.Cn1cnc2cc(CNC(=O)CCl)ccc21
inactive: USP19 -0.154 | USP24 -0.0163 | USP25 -0.177 | USP28 -0.154
